Assay results as given in PubChem BioAssay.
Active and inactive are the calls of the source. Unless noted, how the calls were made is not given here.

Key:
[1] = test system: Wnt5a (protein binding on small-molecule microarray); assay: small molecules binding Wnt5a protein – biophysical, small-molecule microarray, 635/667 nm fluorescence, primary screen (AID 1142); conditions: 635 nm fluorescence, higher = more signal;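 further: fluorescence read at 667 nm with signal to noise per printed feature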
[2] = ATP-based viability of Huh7 replicon cells – cell-based, CellTiter-Glo luminescence, basal, 48 h, cytotoxicity control for HCV replication inhibitor project, primary screen (AID 1143); conditions: higher = more signal, called active from +8 up or from −8 down;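 further: Huh7 hepatoma cells carrying a hepatitis C replication reporter with no stimulus; test concentration not given here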
[3] = Pseudomonas biofilm growth suppression – PAO1 strain, BacTiter-Glo luminescence, LB-PBS, primary screen (AID 1144); conditions: P. aeruginosa PAO1 biofilm, 12 h, higher = more signal
[4] = basal CRE-LacZ reporter activity in PC12 – cell-based, unstimulated, primary screen (AID 1145); conditions: no forskolin, luminescence, 4.5 h, higher = more signal, called active from +8 up or from −8 down
[5] = forskolin-driven CRE-LacZ activity in PC12 – cell-based, CRE-LacZ reporter, forskolin-stimulated, primary screen (AID 1146); conditions: luminescence, 4.5 h, higher = more signal, called active from +8 up or from −8 down;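 further: PC12 cells with 6xCRE LacZ reporter stimulated by forskolin 10 µM; beta-galactosidase reporter signal reflecting CREB driven transcription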
[6] = biological target: Streptavidin (Streptomyces avidinii) (UniProt P22629); assay: compounds binding control protein streptavidin – biophysical, small-molecule microarray, 635/667 nm fluorescence, artefact control for SMM compound annotation, primary screen (AID 1147); conditions: higher = more signal;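 further: signal reflects streptavidin binding to arrayed compounds as a control protein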
[7] = probe aInhba binding on compound microarray – biochemical, small-molecule microarray, 635/667 nm fluorescence, primary screen (AID 1148); conditions: higher = more signal;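 further: score merges 667nm spot fluorescence with signal-to-noise for antibody binding to printed compounds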
Torsin-1A (Homo sapiens) [8] = biological target: Torsin-1A (Homo sapiens) (UniProt O14656); assay: TOR1A wild-type binding on microarray – cell lysate, small-molecule microarray, lysate, 635/667 nm, primary screen (AID 1149); conditions: COS7 hTOR1A-WT lysate, 635 nm fluorescence, higher = more signal
Torsin-1A (Homo sapiens) [9] = biological target: Torsin-1A (Homo sapiens) (UniProt O14656); assay: torsin A mutant lysate binding on microarrays – cell lysate, small-molecule microarray, COS7 lysate, 635/667 nm fluorescence, primary screen (AID 1150); conditions: COS7 hTOR1A mutant lysate, 635 nm fluorescence, higher = more signal;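 further: score pools 667 nm emission and signal to noise measuring lysate protein binding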
[10] = test system: Sonic hedgehog protein (Shh); assay: Sonic hedgehog microarray binding compounds – biochemical, small-molecule microarray, 635/667 nm fluorescence, primary screen (AID 1151); conditions: 635 nm fluorescence, higher = more signal;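 further: Shh protein binding to compounds spotted on small-molecule microarray slides; score combines spot fluorescence intensity with signal-to-noise across triplicate slides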

Torsin-1A (Homo sapiens), sequence (O14656 whole entry, looked up): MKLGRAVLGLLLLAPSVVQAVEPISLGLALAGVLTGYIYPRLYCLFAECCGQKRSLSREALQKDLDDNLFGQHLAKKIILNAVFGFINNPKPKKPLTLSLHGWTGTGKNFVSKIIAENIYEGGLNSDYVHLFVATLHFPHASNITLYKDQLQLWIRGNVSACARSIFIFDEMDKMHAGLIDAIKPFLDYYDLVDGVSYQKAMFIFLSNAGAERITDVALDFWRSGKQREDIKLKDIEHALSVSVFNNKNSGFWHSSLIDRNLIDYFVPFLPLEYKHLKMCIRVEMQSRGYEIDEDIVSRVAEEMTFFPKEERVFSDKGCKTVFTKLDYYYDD
Streptavidin (Streptomyces avidinii), sequence (P22629 whole entry, looked up): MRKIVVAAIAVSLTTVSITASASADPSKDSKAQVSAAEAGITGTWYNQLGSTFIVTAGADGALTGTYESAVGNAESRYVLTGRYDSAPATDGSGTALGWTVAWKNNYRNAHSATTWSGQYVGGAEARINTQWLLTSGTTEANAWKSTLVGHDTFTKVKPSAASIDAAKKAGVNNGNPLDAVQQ

Row | Compound | composite z-score [1] | z-score [2] | z-score [3] | z-score [4] | z-score [5] | composite z-score [6] | composite z-score [7] | composite z-score (Torsin-1A (Homo sapiens) [8]) | composite z-score (Torsin-1A (Homo sapiens) [9]) | composite z-score [10]
1 | CC(C)C(=C=CC[C@@H](O)c1ccc(OCCO)cc1)C[C@@H](O)c1ccccn1 | 0.207 | -0.661 (inactive) | 0.205 (inactive) | 0.145 (inactive) | 1.4 (inactive) | 0.0453 | -0.231 | 0.75 | 0.205 | 2.26
2 | Cc1ccc(S[C@]2(C(=O)NCCCN(C)C)CC(=O)N(Cc3cc(C(F)(F)F)cc(C(F)(F)F)c3)[C@@H]2c2ccc(CO)cc2)cc1 | -0.202 | -0.0481 (inactive) | -0.617 (inactive) | -0.152 (inactive) | 1.19 (inactive) | -0.529 | 0.0363 | -0.0089 | -0.256 | -0.664
3 | COc1ccc(C(=O)Nc2ccc(CN3C(=O)[C@]4(O[C@H](CCO)[C@@H]([Si](C)(C)c5ccc(OC)cc5)[C@@H]4C)c4ccccc43)cc2)cc1 | 0.406 | -7.95 (inactive) | -0.925 (inactive) | 8.84 (active) | -1.89 (inactive) | 0.566 | 0.0014 | 0.108 | 0.165 | 1.48
4 | C[N+](C)(C)CCCC[C@@H]1NC(=O)[C@H]2C[C@@H](C(=O)NCCCCCCNC(=O)CS)[C@@H](c3cccc(OCCO)c3)N2C1=O | -0.298 | 0.2 (inactive) | -0.635 (inactive) | -0.683 (inactive) | 0.0114 (inactive) | -0.667 | -0.21 | -0.182 | -0.14 | -0.396
5 | COC(=O)[C@@]1(Cc2ccc(F)cc2)[C@H]2c3cc(C(=O)N4CCCC4)n(CCCNc4ncc(C(F)(F)F)cc4Cl)c3C[C@H]2CN1C(=O)c1ccccc1 | -0.026 | -1.89 (inactive) | -0.0456 (inactive) | 1.74 (inactive) | -0.152 (inactive) | 0.919 | 0.656 | -0.107 | -0.0136 | -0.516
6 | C=C(CCCC)/C(=C/C[C@@H](OC(C)=O)c1ccc(OCCO)cc1)c1cnc2ccccc2c1 | -0.0157 | -0.842 (inactive) | -1.02 (inactive) | 1.21 (inactive) | -0.438 (inactive) | 0.514 | -0.0405 | -0.197 | 0.101 | 1.77
7 | CCOC(=O)C[C@H]1[C@H](OC(=O)c2ccc(C(=O)c3ccccc3)cc2)[C@@H](NC(=O)CC(C)C)c2cc(OCCCO)ccc2N1C(=O)c1ccc2ccccc2n1 | 0.188 | -0.772 (inactive) | -1.04 (inactive) | 0.469 (inactive) | -0.23 (inactive) | 1.22 | -0.003 | 0.396 | 0.15 | 1.27
8 | CN1C=C(C(=O)OCCS(C)(=O)=O)C(C(=O)OCCS(C)(=O)=O)=CC(c2ccc(CO)cc2)=CC1C1CC1 (stereo not given) | 0.0929 | -0.95 (inactive) | 0.706 (inactive) | -0.205 (inactive) | -0.507 (inactive) | -0.0005 | 0.149 | 0.738 | 0.5 | 0.457
9 | CCOC(=O)C[C@H]1[C@H](OC(=O)c2cc3ccccc3oc2=O)[C@@H](NC(=O)c2ccccc2)c2cc(OCCCO)ccc2N1C(=O)c1ccc2ccccc2n1 | 0.343 | -0.468 (inactive) | 0.594 (inactive) | 9.1 (active) | -0.539 (inactive) | 0.865 | -0.0405 | 0.0356 | 0.611 | 0.954
